Assay [1] can be described thus: NCI Yeast Anticancer Drug Screen. Data for the rad50 strain (AID 155).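 Further: 0% = growth of vehicle-only cultures of the same strain.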 The following applies: S. cerevisiae rad50 strain growth inhibition; at 50.0 µM; hits give high values. In a few lines: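 Relative growth inhibition (compound vs vehicle) was measured in yeast with a defined repair-gene alteration.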
The nature of assay [2]: NCI Yeast Anticancer Drug Screen. Data for the mec2-1 strain (AID 157). As to conditions: S. cerevisiae mec2-1 strain, at 50.0 µM, hits give high values. In a few lines: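 Compounds were applied to mec2-1 yeast cells. Their growth was then compared with that of vehicle-treated cultures to give growth inhibition.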
Assay [3] is described as follows: NCI Yeast Anticancer Drug Screen. Data for the sgs1 mgt1 strain (AID 161).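 Further: 0% = growth of cultures given vehicle only.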 As to conditions: S. cerevisiae sgs1 mgt1 strain, at 50.0 µM, hits give high values. In a few lines: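 Compounds are added to genetically altered yeast, and growth is compared with cultures given vehicle alone to give percent inhibition.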
Assay [4] is described as follows: NCI Yeast Anticancer Drug Screen. Data for the cln2 rad14 strain (AID 165).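 Further: 0% = growth equal to vehicle treated cultures.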 The following applies: S. cerevisiae cln2 rad14 strain, at 50.0 µM, hits give high values. In a few lines:
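Strain: cln2 rad14 yeast, altered in cell cycle control and DNA damage repair. Read-out: growth inhibition vs vehicle.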

A short description of assay [5]: NCI Yeast Anticancer Drug Screen. Data for the bub3 strain (AID 167). As to conditions: S. cerevisiae bub3 mutant strain, at 50.0 µM, hits give high values. In a few lines: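 Screening used yeast with an engineered genetic alteration affecting cell cycle control. Compound-exposed cultures were compared with vehicle cultures, and reduced growth was taken as inhibition.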

The nature of assay [6]: NCI Yeast Anticancer Drug Screen. Data for the mlh1 rad18 strain (AID 175). The following applies: S. cerevisiae mlh1 rad18 strain growth inhibition; at 50.0 µM; hits give high values. In a few lines:
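A repair-deficient yeast strain is exposed to test compound, and growth is scored relative to vehicle-treated controls.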

This is part of a sample that, as a whole, favours compounds with a hit. Of some 79,000 tested, about 15% had one in any assay. Values without a mark were called inactive. Calls of active or inactive are those of the source. No stated cut-off is given here; in the data, active means growth inhibition above about 70%; inactive means the rest.

On to `Cc1ccc2nc(CCl)[nH]c2c1`, for which the growth inhibition in assay [1] was 31.6%; in assay [2], -5.65%; in assay [3], 34%; in assay [4], 18.4%; in assay [5], -18.1%; in assay [6] it was 58.7%.

As for `O=S1(=O)CCCCO1`, the growth inhibition in assay [1] was -6%; in assay [2], 1.65%; in assay [3] it was -10.9%; in assay [4], 17.2%; in assay [5] it was -8.95%; in assay [6] it was 4.4%.

On to `CCCC[C@@H]1CCN2C[C@@H](O)[C@@H](O)[C@@H]2[C@H]1O`, for which the growth inhibition was -2.4% in assay [1]; 5.65% in assay [2]; -9.45% in assay [3]; 11.7% in assay [4]; 12.2% in assay [5]; -12.9% in assay [6].

On to `CN(C)P(=O)(N(C)C)N1CCCCC1`, for which the growth inhibition in assay [1] is -6.35%; in assay [2], -10.2%; in assay [3], 0.3%; in assay [4] it was -22%; in assay [5], -23.6%; in assay [6], -4.3%.

For the compound `COc1oc(C2C/C(=C/C(C)=C/C(C)=C/C(C)=C/c3ccc([N+](=O)[O-])cc3)CO2)c(C)c(=O)c1C` (stereo not given), the growth inhibition in assay [1] was 1.15%; in assay [2], -4.75%; in assay [3], -9.4%; in assay [4], -6.85%; in assay [5], -8.15%; in assay [6], -33%.

For the compound `Nc1ncn[nH]1`, the growth inhibition in assay [1] is -5.05%; in assay [2], 11.7%; in assay [3], -7.75%; in assay [4], 7.9%; in assay [5], 18.6%; in assay [6] it was -3.25%.

Take `O=C1NC(=O)C(Cc2ccc3c(c2)OCO3)C(=O)N1`: the growth inhibition is -6.05% in assay [1]; -9.5% in assay [2]; 4.95% in assay [3]; -62.9% in assay [4]; 7.35% in assay [5]; 8.15% in assay [6].

Take `CCN(CC)CCO`: the growth inhibition in assay [1] was -4.1%; in assay [2], -4.9%; in assay [3], -9.6%; in assay [4], 7.05%; in assay [5], 15.2%; in assay [6], -23.6%.

Regarding `O=C1NC(=O)C(Cc2cccc(Cl)c2)C(=O)N1`, the growth inhibition in assay [1] was 15.1%; in assay [2] it was -6.9%; in assay [3], -15.8%; in assay [4] it was -8.05%; in assay [5], 0.55%; in assay [6], -36%.

Turning to `COc1cccc2c1C(=O)c1c(O)c3c(c(O)c1C2=O)C[C@@](O)(C(=O)CO)C[C@@H]3OC1CC(N2CCOCC2C#N)C(O)C(C)O1` (stereo not given in full), the growth inhibition in assay [1] is 90.1% (active); in assay [2] it was 91.2% (active); in assay [3], 92.4% (active); in assay [4], 89.8% (active); in assay [5] it was 90.5% (active); in assay [6], 91% (active).

As to `CC(=O)CC(C)=O.CC(=O)CC(C)=O.[O]=[V]`, the growth inhibition in assay [1] is -60.2%; in assay [2], -58%; in assay [3], -57.8%; in assay [4], -153%; in assay [5], -54.6%; in assay [6] it was -53.2%.

As to `CCCC(=O)OC1C(c2ccc(=O)oc2)C2(C)CCC3C(CCC4CC(OC(C)=O)CCC43C)C23OC13` (stereo not given), the growth inhibition in assay [1] was 1.55%; in assay [2], -16.9%; in assay [3], 1.5%; in assay [4] it was 9.6%; in assay [5] it was -5.95%; in assay [6] it was 0.2%.

In the case of `O=C(c1ccccc1)C1NC1c1ccccc1` (stereo not given), the growth inhibition in assay [1] was 13.8%; in assay [2], 39.4%; in assay [3], 1.65%; in assay [4], -16.6%; in assay [5], 19.8%; in assay [6], 10.2%.

As for `COC12CC3C4=CCOC5CC(=O)N6c7ccccc7C1(CCN2C4)C6C53` (stereo not given), the growth inhibition in assay [1] is 5.3%; in assay [2], -23.8%; in assay [3] it was 13.3%; in assay [4], 16.9%; in assay [5], 15.2%; in assay [6] it was 15.4%.

`O=C/C=C/c1ccco1`: the growth inhibition in assay [1] is 17.4%; in assay [2] it was -14.3%; in assay [3] it was -15.2%; in assay [4] it was 14.2%; in assay [5] it was -8.45%; in assay [6], 31.8%.

Turning to `CCN1C(=O)C(C)C(=O)N(C)C1=O` (stereo not given), the growth inhibition is -33.6% in assay [1]; 18.7% in assay [2]; 0.9% in assay [3]; -11.4% in assay [4]; 0.1% in assay [5]; 1.8% in assay [6].

In the case of `O=c1c(O)c(-c2ccccc2)oc2ccccc12`, the growth inhibition in assay [1] was 12.6%; in assay [2] it was 14.8%; in assay [3], 35.5%; in assay [4], 15.6%; in assay [5] it was 42.5%; in assay [6], 34.8%.

Regarding `c1ccc(NNc2ccccc2)cc1`, the growth inhibition in assay [1] is 8.5%; in assay [2], 1.7%; in assay [3], 0.95%; in assay [4] it was -14.1%; in assay [5] it was -6.15%; in assay [6], -5.65%.

Turning to `COc1ccc2c(C3(O)CCNCC3)c[nH]c2c1`, the growth inhibition was 0.1% in assay [1]; -1.3% in assay [2]; -3.7% in assay [3]; 2.75% in assay [4]; -3.7% in assay [5]; 3.8% in assay [6].

Consider `N#CCC(N)C(=O)O` (stereo not given), for which the growth inhibition is 0.7% in assay [1]; -11.1% in assay [2]; -11.8% in assay [3]; -34.4% in assay [4]; -9.2% in assay [5]; 8.65% in assay [6].

The record behind these values is PubChem BioAssay (NCI).
